# ± gives the standard deviation.
# System: EfPiwi piRISC loaded with piRNA #1 (26 nt)
# Test: pre-steady-state target cleavage rate (min^-1); auxiliary factor: 500 nM Ephydatia muelleri Gtsf1; guide: piRNA #1 5'p-UGAGGUAGUAGGUUGUAUAGUAUCCA; MIWI and MILI are mouse PIWI proteins and EfPiwi is from a freshwater sponge; tags in brackets are library labels; higher = faster piRNA-guided slicing of the target
# How it was run: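 Sequencing of uncleaved targets, normalised to depth and to weakly complementary targets, was the readout of this Cleave-'n-Seq assay. A transcribed, DNA-blocked target RNA library (0.1 nM) was mixed with 1 nM active affinity-purified piRISC carrying one synthetic guide, with or without 500 nM GTSF1 partner protein, in HEPES–potassium acetate buffer at 33 °C for 0–8 or 0–960 min. Three trials were pooled, k3 was capped at 0.0001 min^-1, and a burst-and-steady-state fit gave the pre-steady-state cleavage rate.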
row,Sequence,pre-steady-state target cleavage rate
1,GGAGAGGAUACUAUACUAACCUACUACCUCA,0.0128 ± 0.007
2,GGAGAGGAUACUAUACAACCUAGAACCUCA,0.00379 ± 0.0022
3,GGAGUGGAUACUAUACAACGUACUAGCUCA,0.00412 ± 0.0023
4,GGAGUGGAUACUAUUCAUCCUACUACCUCA,0.0078 ± 0.0036
5,GGAGACGAUACUAUACAAACUACUACCUCA,0.00656 ± 0.0025
6,GGAGUGGAUACUAUACAACCUUACUACCUCA,0.00695 ± 0.0034
7,GGAGACCAUACUAUACUAACCUACUACCUCA,0.0042 ± 0.0031
8,GGAGACCUAUGUAUAGAACCUUCUACCUCA,< 0.0001
9,GGAGACCAUACUAUACAACACUACUACCUCA,0.00469 ± 0.0037
10,GGAGAGGAUACUAUUCAACCUACUACGUCA,0.00309 ± 0.0023
11,GGAGACCUAUCUGAUACAACCUACUACCUCA,0.00758 ± 0.0035
12,GGAGACCAUACUAUACAACCAACUACCUGA,0.00258 ± 0.0022
13,GGAGAGGAUACUAUACAACCUUGUACCUCA,0.00294 ± 0.0029
14,GGAGACCUAUCUAUGCAACCUACUACCUCA,0.00656 ± 0.0037
15,GGAGACCUUGACUAUACAACCUACUACCUCA,0.00922 ± 0.0051
16,GGAGAGGAUACUAUACAACCUAGAUCCUCA,0.00241 ± 0.0021
